Test in all cases: protein-binding microarray (PBM); PBM: ~300 nM protein, 6 mM HEPES pH 7.8, 80 mM KCl, 0.5 mM EDTA, 0.5 mM EGTA, 6% glycerol, 35 ng/ul poly-dIdC, 1% milk, 1 h, room temperature; Ap Aiptasia and Nv Nematostella (sea anemones) / Co Capsaspora / Aq Amphimedon (sponge) / Dm Drosophila / Hu human; RHD is the Rel homology domain; high values mean tight binding
Common to all, as to conditions: dsDNA, one strand shown

One test deals with T1, GST-Ap-NF-kB RHD (Exaiptasia pallida (Aiptasia), UniProt A0A913YAJ5 2-422).
T1 sequence: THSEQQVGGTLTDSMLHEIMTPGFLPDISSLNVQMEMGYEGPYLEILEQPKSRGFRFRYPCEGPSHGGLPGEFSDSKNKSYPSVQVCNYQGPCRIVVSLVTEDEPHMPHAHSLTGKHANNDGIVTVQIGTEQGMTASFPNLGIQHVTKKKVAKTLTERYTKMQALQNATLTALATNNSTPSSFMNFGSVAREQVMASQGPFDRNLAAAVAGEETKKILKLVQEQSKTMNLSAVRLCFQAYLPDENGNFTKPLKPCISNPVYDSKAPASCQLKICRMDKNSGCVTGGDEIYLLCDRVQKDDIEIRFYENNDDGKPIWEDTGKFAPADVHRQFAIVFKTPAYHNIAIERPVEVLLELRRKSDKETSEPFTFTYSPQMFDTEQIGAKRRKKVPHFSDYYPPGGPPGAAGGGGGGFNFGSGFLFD

For another test, the target named is T2, GST-Co-NF-kB (Capsaspora owczarzaki, UniProt F1ARL5 200-546).
T2 sequence: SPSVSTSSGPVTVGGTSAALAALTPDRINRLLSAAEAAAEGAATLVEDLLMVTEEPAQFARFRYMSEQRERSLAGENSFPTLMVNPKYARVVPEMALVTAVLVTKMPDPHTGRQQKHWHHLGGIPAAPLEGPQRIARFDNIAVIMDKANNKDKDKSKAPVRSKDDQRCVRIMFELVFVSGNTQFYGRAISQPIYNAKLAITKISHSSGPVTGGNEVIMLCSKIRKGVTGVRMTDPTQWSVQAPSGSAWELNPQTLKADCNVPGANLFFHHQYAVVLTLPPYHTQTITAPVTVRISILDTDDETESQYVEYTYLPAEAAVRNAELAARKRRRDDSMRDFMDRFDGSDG

The target in a further test is T3, GST-Dm-Relish (Drosophila melanogaster, UniProt Q94527 99-473).
T3 sequence: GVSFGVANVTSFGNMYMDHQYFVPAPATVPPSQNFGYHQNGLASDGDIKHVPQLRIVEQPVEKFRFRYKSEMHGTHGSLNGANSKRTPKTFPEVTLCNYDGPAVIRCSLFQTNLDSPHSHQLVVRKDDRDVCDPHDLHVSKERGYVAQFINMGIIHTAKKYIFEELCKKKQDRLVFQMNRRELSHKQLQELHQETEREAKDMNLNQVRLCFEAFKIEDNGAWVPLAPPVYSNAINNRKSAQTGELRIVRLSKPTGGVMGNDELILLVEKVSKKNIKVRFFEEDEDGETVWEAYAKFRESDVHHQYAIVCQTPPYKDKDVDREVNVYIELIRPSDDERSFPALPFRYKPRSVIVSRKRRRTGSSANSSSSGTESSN

The next test addresses T4, GST-Aq-NF-kB (Amphimedon queenslandica, UniProt A9Y5G7 2-389).
T4 sequence: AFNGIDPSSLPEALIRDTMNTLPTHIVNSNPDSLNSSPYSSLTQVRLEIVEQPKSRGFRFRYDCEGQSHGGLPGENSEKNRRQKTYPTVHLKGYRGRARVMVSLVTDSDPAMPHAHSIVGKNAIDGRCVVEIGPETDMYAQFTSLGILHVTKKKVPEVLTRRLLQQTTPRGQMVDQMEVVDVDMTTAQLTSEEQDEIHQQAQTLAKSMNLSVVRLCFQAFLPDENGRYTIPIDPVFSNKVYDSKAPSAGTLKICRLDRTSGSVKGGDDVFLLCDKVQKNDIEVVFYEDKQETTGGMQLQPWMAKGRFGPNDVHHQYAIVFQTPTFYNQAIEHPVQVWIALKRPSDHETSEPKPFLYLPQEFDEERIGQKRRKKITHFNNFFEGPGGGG

Test [1] addresses T5, GST-Nv-NF-kB (Cys allele) (Nematostella vectensis, UniProt E5G601 2-411).
T5 sequence: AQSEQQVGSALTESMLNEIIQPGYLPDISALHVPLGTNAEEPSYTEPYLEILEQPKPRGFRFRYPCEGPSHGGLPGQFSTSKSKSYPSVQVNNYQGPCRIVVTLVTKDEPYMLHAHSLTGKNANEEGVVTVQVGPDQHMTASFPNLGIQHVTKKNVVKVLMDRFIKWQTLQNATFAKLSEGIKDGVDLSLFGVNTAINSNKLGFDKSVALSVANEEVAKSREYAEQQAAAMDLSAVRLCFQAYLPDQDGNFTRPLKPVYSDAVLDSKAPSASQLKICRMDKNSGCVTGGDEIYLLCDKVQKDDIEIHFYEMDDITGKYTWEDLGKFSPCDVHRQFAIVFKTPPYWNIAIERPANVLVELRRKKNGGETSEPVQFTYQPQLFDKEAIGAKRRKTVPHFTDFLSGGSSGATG

Our source for the binding signal values is article PMC5700166.

In the case of “CCGATTAACATCAGGTGTTCCCATGATGTTAATCGGGTCTTGATTCGCTTGACGCTGCTG”, the binding signal in the test with GST-Ap-NF-kB RHD was found to be 1.43 z-score; with GST-Co-NF-kB it was 1.45 z-score; with GST-Dm-Relish, 5.22 z-score; with GST-Aq-NF-kB it was 2.04 z-score.

As to “CCGATTAACATCAAGGGGGGGAGTGATGTTAATCGGGTCTTGATTCGCTTGACGCTGCTG”, the binding signal turned out to be 4.51 z-score with GST-Ap-NF-kB RHD, 7.82 z-score with GST-Co-NF-kB, 3.56 z-score with GST-Dm-Relish and 4.43 z-score with GST-Aq-NF-kB.

In the case of “CCGATTAACATCACCTCCCCCCCTGATGTTAATCGGGTCTTGATTCGCTTGACGCTGCTG”, the binding signal with GST-Ap-NF-kB RHD was found to be 4.48 z-score; in the test with GST-Co-NF-kB, 3.77 z-score; in the test with GST-Dm-Relish, 4.13 z-score; in the test with GST-Aq-NF-kB it was 3.93 z-score.

In the case of “CCGATTAACATCAGTACTTCCCATGATGTTAATCGGGTCTTGATTCGCTTGACGCTGCTG”, the binding signal with GST-Ap-NF-kB RHD is 1.53 z-score; in the test with GST-Co-NF-kB, 1.42 z-score; with GST-Dm-Relish it was 9.09 z-score; with GST-Aq-NF-kB, 2.53 z-score.

Regarding “CCGATTAACATCACGGAGATCCCTGATGTTAATCGGGTCTTGATTCGCTTGACGCTGCTG”, the results for the binding signal in the test with GST-Ap-NF-kB RHD, with GST-Dm-Relish and with GST-Aq-NF-kB were 1.39 z-score, 4.73 z-score and 3.81 z-score, respectively.

Regarding “CCGATTAACATCAGTAGTGGGGCTGATGTTAATCGGGTCTTGATTCGCTTGACGCTGCTG”, the binding signal in test [1] is 1.01 z-score; with GST-Aq-NF-kB it was 1.72 z-score.

“CCGATTAACATCAGGAGATCCCATGATGTTAATCGGGTCTTGATTCGCTTGACGCTGCTG”: the binding signal is 1.24 z-score with GST-Ap-NF-kB RHD, 4.37 z-score with GST-Dm-Relish and 2.7 z-score in the test with GST-Aq-NF-kB.

For the sequence “CCGATTAACATCAGGGGGGGGGATGATGTTAATCGGGTCTTGATTCGCTTGACGCTGCTG”, the binding signal with GST-Ap-NF-kB RHD is 6.37 z-score; in the test with GST-Co-NF-kB it was 7.03 z-score; with GST-Dm-Relish it was 5.78 z-score; in the test with GST-Aq-NF-kB it was 5.02 z-score.

As for “CCGATTAACATCAGCGGAATTCCTGATGTTAATCGGGTCTTGATTCGCTTGACGCTGCTG”, the binding signal with GST-Ap-NF-kB RHD amounted to 1.33 z-score; in the test with GST-Dm-Relish, 2.27 z-score; in the test with GST-Aq-NF-kB, 1.89 z-score.

“CCGATTAACATCAGGAATATTCCTGATGTTAATCGGGTCTTGATTCGCTTGACGCTGCTG”: the binding signal in test [1] was 1.22 z-score; in the test with GST-Aq-NF-kB it was 1.34 z-score.

In the case of “CCGATTAACATCAGTGTCCCGTTTGATGTTAATCGGGTCTTGATTCGCTTGACGCTGCTG”, the binding signal in test [1] amounted to 2.18 z-score; with GST-Aq-NF-kB, 1.32 z-score.

Turning to “CCGATTAACATCACGGCAACCCCTGATGTTAATCGGGTCTTGATTCGCTTGACGCTGCTG”, the binding signal was 1.78 z-score with GST-Ap-NF-kB RHD, 1.46 z-score with GST-Dm-Relish and 2.35 z-score in the test with GST-Aq-NF-kB.

With “CCGATTAACATCAATCCCCCCCCTGATGTTAATCGGGTCTTGATTCGCTTGACGCTGCTG”, the binding signal with GST-Ap-NF-kB RHD was 7.49 z-score; in the test with GST-Co-NF-kB it was 7.2 z-score; in the test with GST-Dm-Relish, 6.09 z-score; with GST-Aq-NF-kB, 5.2 z-score.

Turning to “CCGATTAACATCAGGATTTTACCTGATGTTAATCGGGTCTTGATTCGCTTGACGCTGCTG”, the binding signal in test [1] came to 2.01 z-score; in the test with GST-Dm-Relish, 3.21 z-score; with GST-Aq-NF-kB, 3.66 z-score.

“CCGATTAACATCAGGAATCTACCTGATGTTAATCGGGTCTTGATTCGCTTGACGCTGCTG”: the binding signal in test [1] was 1.61 z-score; in the test with GST-Dm-Relish, 2.24 z-score; in the test with GST-Aq-NF-kB it was 3.42 z-score.

Take “CCGATTAACATCACATTGGGAAATGATGTTAATCGGGTCTTGATTCGCTTGACGCTGCTG”: the binding signal came to 2.26 z-score in test [1], 2.31 z-score in the test with GST-Co-NF-kB, 1.18 z-score in the test with GST-Dm-Relish and 1.18 z-score with GST-Aq-NF-kB.

Turning to “CCGATTAACATCAAGGACTTTCCTGATGTTAATCGGGTCTTGATTCGCTTGACGCTGCTG”, the values for the binding signal (in test [1]; in the test with GST-Dm-Relish; with GST-Aq-NF-kB) were 1.03 z-score, 3.11 z-score and 4.6 z-score, respectively.

As for “CCGATTAACATCAGGAATGTACCTGATGTTAATCGGGTCTTGATTCGCTTGACGCTGCTG”, the binding signal in test [1] was 1.98 z-score; with GST-Dm-Relish, 4.93 z-score; with GST-Aq-NF-kB, 3.14 z-score.

With “CCGATTAACATCATTTCCCAAAATGATGTTAATCGGGTCTTGATTCGCTTGACGCTGCTG”, the binding signal in test [1] was found to be 2.55 z-score; with GST-Co-NF-kB, 1.54 z-score; in the test with GST-Dm-Relish it was 1.36 z-score; with GST-Aq-NF-kB it was 1.26 z-score.

Regarding “CCGATTAACATCAGGGCAGTACCTGATGTTAATCGGGTCTTGATTCGCTTGACGCTGCTG”, the binding signal in test [1] was determined as 1.21 z-score; with GST-Dm-Relish, 1.84 z-score; with GST-Aq-NF-kB, 3.03 z-score.

As to “CCGATTAACATCAGGAAATTTCCTGATGTTAATCGGGTCTTGATTCGCTTGACGCTGCTG”, the binding signal in test [1] was 1.72 z-score; with GST-Dm-Relish it was 1.75 z-score; with GST-Aq-NF-kB, 3.27 z-score.

Take “CCGATTAACATCAACGGAAATTCTGATGTTAATCGGGTCTTGATTCGCTTGACGCTGCTG”: the binding signal with GST-Co-NF-kB was determined as 1.34 z-score; with GST-Aq-NF-kB, 1.24 z-score.

Turning to “CCGATTAACATCAGGAATTTACCTGATGTTAATCGGGTCTTGATTCGCTTGACGCTGCTG”, the binding signal in test [1] was found to be 3.18 z-score; in the test with GST-Dm-Relish it was 4.54 z-score; with GST-Aq-NF-kB, 4.81 z-score.
